A selection: hits, their analogues and other compounds. The true share with any hit is near 1.7%.
EphB4 ephrin blk = antagonists of human EphB4-ephrin-B2 interaction; P54760; EphB4 LBD / TNYL-RAW-Alexa532 peptide, fluorescence polarization; inhibition, % at 7 µM; 97,000 tested, 0.15% active; AID 720;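 active = inhibition above the screen-wide mean inhibition plus 3 SD, cut at about 15% in these data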;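 note: 0% = DMSO wells and 100% = excess unlabeled TNYL-RAW peptide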
PLK1 kinase inh = blocks human PLK1 kinase activity; AID 619; P53350; 97,000 tested, 0.53% active; recombinant PLK1 kinase, TR-FRET peptide phosphorylation; inhibition, % at 10 µM;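 active = inhibition of 50% or more in the single-concentration screen; inactive = inhibition below 50%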;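 note: 0% = DMSO max control and 100% = H-89 dihydrochloride min control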
FAK blocker = blocks human focal adhesion kinase activity. inhibition, %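 (tested at 7 µM)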. AID 727. biochemical FAK kinase activity assay. 97,000 tested, 0.84% active; in the data active = inhibition above about 19%;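 note: 0% = DMSO and 100% = reference compound high control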
LYP inh 2 = inhibitors of human LYP (PTPN22) phosphatase; Q9Y2R2; recombinant LYP catalytic domain, DiFMUP fluorescence; inhibition, % at 2 µM; 96,000 tested, 0.21% active; AID 640;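 active = inhibition at 2 µM at or above a set limit, the screen mean plus 3 SD, cut at about 24% in these data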;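 note: 0% = DMSO with enzyme and 100% = enzyme fully blocked by orthovanadate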
LYP act = LYP (human) phosphatase activation | AID 697 | activation, % at 2 µM | Q9Y2R2 | recombinant LYP, DiFMUP fluorescence; 0 = plate median, 100 = signal doubled | 96,000 tested, 0.11% active;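 active = activation at 2 µM above a set limit, the mean plus 5 SD, cut at about 37% in these data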
PLK1 PBD inh = inhibitors of human Plk1 polo box domain binding | 97,000 tested, 0.13% active | AID 693 | P53350 | inhibition, %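 (tested at about 20 µM)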 | Plk1 PBD phosphopeptide binding, fluorescence polarization; in the data active = inhibition above about 34%, passing the limit was not always enough
Starred values were filed as active, the others as inactive.

`COc1ccc2cc(CN(Cc3ccco3)Cc3nnnn3C3CCCCC3)c(=O)[nH]c2c1` gave EphB4 ephrin blk 1.1, PLK1 kinase inh -4.2, FAK blocker 2.4, LYP inh 2 5.3, LYP act -7.3 and PLK1 PBD inh 5.6.
Screening COc1ccc2nc(SCc3cnc(C)nc3N)[nH]c2c1 returned EphB4 ephrin blk -5.7, PLK1 kinase inh -8.6, FAK blocker 0.6, LYP inh 2 57.9*, LYP act -57.1 and PLK1 PBD inh 3.5.
CCOc1cccc(CNc2ccc(O)cc2)c1OCc1ccccc1Cl was read as EphB4 ephrin blk 2.1, PLK1 kinase inh -7.4, FAK blocker 37.0* and PLK1 PBD inh 3.5.
For CCCCC(=O)Nc1ccc(C(=O)NN2C(=O)c3ccccc3C2=O)cc1 the results were EphB4 ephrin blk -4.3, PLK1 kinase inh -2.5, FAK blocker -5.4, LYP inh 2 6.4, LYP act -1.4 and PLK1 PBD inh 0.7.
CCc1nc(SCC(=O)N2CCC(C)CC2)c2c(=O)n(C)c(=O)n(C)c2n1 was read as EphB4 ephrin blk 0.8, PLK1 kinase inh 67.7*, FAK blocker 1.8 and PLK1 PBD inh 1.9.
Screening S=c1sc2c(N3CCN(Cc4ccccc4)CC3)ncnc2n1-c1ccccc1 returned EphB4 ephrin blk -4.5, PLK1 kinase inh -7.1, FAK blocker -0.8, LYP inh 2 -5.3, LYP act 7.1 and PLK1 PBD inh -45.3.
Screening CC(=O)c1ccc(OCC(O)CN2CCN(CC(O)COc3ccc(C(C)=O)cc3)CC2)cc1 (centres undefined) returned EphB4 ephrin blk -2.6, PLK1 kinase inh -8.6, FAK blocker -0.1, LYP inh 2 -0.5, LYP act 0.1 and PLK1 PBD inh 6.2.
Screening Cc1nc2ccc(NC(=O)C3CCN(S(=O)(=O)c4cccs4)CC3)cc2s1 returned EphB4 ephrin blk 4.4, PLK1 kinase inh 53.5*, FAK blocker 2.8, LYP inh 2 -2.6, LYP act -0.4 and PLK1 PBD inh 14.2.
Cc1ccc2nc(NC(=O)c3cccc(-c4cc5ccccc5oc4=O)c3)sc2c1 was read as EphB4 ephrin blk -8.1, PLK1 kinase inh -21.1, FAK blocker -1.7, LYP inh 2 26.3*, LYP act -22.4 and PLK1 PBD inh 8.1.
Screening Cc1ccc(CSC2=Nc3ccccc3C3=NC(CC(=O)NCc4ccco4)C(=O)N23)cc1 (centres undefined) returned EphB4 ephrin blk 4.8, PLK1 kinase inh 3.9, FAK blocker 6.9, LYP inh 2 24.3*, LYP act -19.5 and PLK1 PBD inh -8.3.
`COc1ccc(OC)c(NC(=O)CSc2nnc(Cn3nnc4ccccc43)n2C)c1` gave EphB4 ephrin blk 1.0, PLK1 kinase inh -12.8, FAK blocker 1.3, LYP inh 2 8.5, LYP act -6.1 and PLK1 PBD inh 6.4.
For CCOC(=O)c1c2c(n(C)c1COC)C(=O)C(=O)c1ccc(Br)cc1-2 the results were EphB4 ephrin blk 3.6, PLK1 kinase inh -7.5, FAK blocker 52.2*, LYP inh 2 3.5, LYP act -3.0 and PLK1 PBD inh 12.1.
CN(C)Cc1cc(CCNC(=O)c2ccc(Cl)cc2)ccc1O was read as EphB4 ephrin blk -0.1, PLK1 kinase inh -0.7, FAK blocker -3.2, LYP inh 2 -15.4, LYP act 11.5 and PLK1 PBD inh -3.2.
Screening CSC1=NCCN1C(=O)COc1ccc2ccccc2c1 returned EphB4 ephrin blk -9.4, PLK1 kinase inh -15.8, FAK blocker 0.6, LYP inh 2 -8.7, LYP act 5.2 and PLK1 PBD inh -0.9.
`COc1c(N2CCN(C(=S)NCc3ccccc3)C(C)C2)c(F)cc2c(=O)c(C(=O)O)cn(C3CC3)c12` (centres undefined) gave EphB4 ephrin blk -3.8, PLK1 kinase inh -16.3, FAK blocker -3.4, LYP inh 2 35.1*, LYP act -34.0 and PLK1 PBD inh 11.9.
Screening Cc1ccc(C(=O)Nc2cc3c(oc2=O)CCCC3=O)cc1 returned EphB4 ephrin blk 2.5, PLK1 kinase inh -8.4, FAK blocker -3.3, LYP inh 2 -2.2, LYP act 5.0 and PLK1 PBD inh -5.7.
Screening O=C(N/N=C/c1cccc([N+](=O)[O-])c1)c1cc2c(ccc3ccccc32)o1 returned EphB4 ephrin blk 3.1, PLK1 kinase inh -5.7, FAK blocker 13.0, LYP inh 2 35.4*, LYP act -33.7 and PLK1 PBD inh -1.5.
Screening Cc1csc2ncc(C(=O)NC(C)c3ccccc3)c(=O)n12 (centres undefined) returned EphB4 ephrin blk -4.8, PLK1 kinase inh -7.5, FAK blocker 1.2, LYP inh 2 -4.9, LYP act 3.1 and PLK1 PBD inh 4.9.
`COc1ccc(S(=O)(=O)N2CCOCC2)cc1C(=O)Nc1cc(C)on1` gave EphB4 ephrin blk 1.8, PLK1 kinase inh -9.9, FAK blocker -4.0, LYP inh 2 -5.5, LYP act 4.0 and PLK1 PBD inh 4.5.
Screening CCOc1ccc(NC(=O)c2ccccc2OCC(=O)c2ccc(C)cc2)cc1 returned EphB4 ephrin blk -1.5, PLK1 kinase inh -11.0, FAK blocker -1.9, LYP inh 2 -4.8, LYP act 1.7 and PLK1 PBD inh 8.6.
`CC([NH2+][O-])C(C)(C)NO` (centres undefined) gave EphB4 ephrin blk -2.3, PLK1 kinase inh -12.4, FAK blocker -1.1, LYP inh 2 -8.1, LYP act 10.0 and PLK1 PBD inh -5.9.
`Cc1cc2cc(CNC(=O)Nc3cccc(Cl)c3)ccc2n1C` gave EphB4 ephrin blk -5.9, PLK1 kinase inh -29.5, FAK blocker 4.6, LYP inh 2 -9.3, LYP act 8.4 and PLK1 PBD inh -27.3.
CCCCN(Cc1ccccc1)S(=O)(=O)c1cc(Br)cc2c1N(C(C)=O)C(C)C2 (centres undefined) was read as EphB4 ephrin blk 2.0, PLK1 kinase inh -3.4, FAK blocker -0.6, LYP inh 2 6.5, LYP act -3.4 and PLK1 PBD inh -12.2.
`Cc1cc(C)nc(N2CCCC(C(=O)NCc3ccccc3)C2)n1` (centres undefined) gave EphB4 ephrin blk 28.9*, PLK1 kinase inh -8.4, FAK blocker 2.4, LYP inh 2 2.1, LYP act -1.6 and PLK1 PBD inh 21.1.
For COc1ccc(-c2nc(CS(=O)CC(=O)NC3CCCc4ccccc43)c(C)o2)cc1OC (centres undefined) the results were EphB4 ephrin blk -1.3, PLK1 kinase inh 69.0*, FAK blocker 2.8 and PLK1 PBD inh 13.9.
Cn1cc(CC(=O)NCCCN2CCCC2=O)c2ccccc21 was read as PLK1 kinase inh -6.5, LYP inh 2 8.4, LYP act -9.8 and PLK1 PBD inh -23.8.
Screening O=c1c(-c2nnc(SCc3ccc(Cl)cc3Cl)o2)cccn1Cc1ccccc1 returned EphB4 ephrin blk 7.1, PLK1 kinase inh -9.3, FAK blocker 2.0, LYP inh 2 24.8*, LYP act -22.8 and PLK1 PBD inh -7.4.
Cn1cnnc1SCC(=O)Nc1ccc2nc(SCc3cccc4ccccc34)sc2c1 was read as EphB4 ephrin blk 16.9*, PLK1 kinase inh -11.7, FAK blocker 5.6, LYP inh 2 3.1, LYP act -3.2 and PLK1 PBD inh -11.8.
